For 13 compounds, growth results are on record in PubChem BioAssay (NCI).

This is part of a sample that, as a whole, favours compounds with a hit. Of some 83,000 tested, about 20% had one in any assay.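 Treatment: one concentration, 48 hours, 96-well format. Scoring: percent growth, with anything below 10 considered active.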 A number with no mark means an inactive call. Activity calls are given as the source filed them.

Some test systems named below: NCI-H23 lung; NCI-H226 lung; NCI-H322M lung; HOP-62 NSCLC; NCI-H460 lung; HOP-92 NSCLC; NCI-H522 lung; A549/ATCC NSCLC; 786-0 renal; COLO 205 colon.
Holding throughout (assay): NCI-60 one-dose screen, 48 h (100 = growth as untreated, 0 = no growth, -100 = all killed)
Common to all, as to settings: 10 µM unless noted

Take `CCCCCCCCCCCCCCC(C(=O)OCC)C(=O)OCC`: the growth with NCI-H23 lung was 105%; with NCI-H226 lung, 93.3%; with NCI-H322M lung, 104%; with HOP-62 NSCLC, 105%; in the test with NCI-H460 lung it was 109%; with HOP-92 NSCLC, 105%. Moreover, the growth is 92.6% in the test on NCI-H522 lung, 109% in the test on A549/ATCC NSCLC, 115% in the test with 786-0 renal and 115% with COLO 205 colon.

Take `O=c1c2sc3ccccc3c2nnn1-c1ccc(F)c(Cl)c1`: the growth with NCI-H23 lung is 73%; with NCI-H226 lung, 34.3%; in the test on NCI-H322M lung, 49.4%; in the test with HOP-62 NSCLC, -15% (active); in the test with NCI-H460 lung, 10.4%; with HOP-92 NSCLC, -1.07% (active). In addition, the growth in the test on NCI-H522 lung is 64.5%; in the test on A549/ATCC NSCLC it was 30.3%; in the test on 786-0 renal, 31.9%; with COLO 205 colon it was 41.9%.

Take `SCc1ccc(CS)cc1`: the growth was 106% in the test with NCI-H23 lung; 109% with NCI-H226 lung; 98.2% with NCI-H322M lung; 102% in the test on HOP-62 NSCLC; 108% in the test on NCI-H460 lung; 77.2% with HOP-92 NSCLC. For the same compound, the growth with NCI-H522 lung was 108%; with A549/ATCC NSCLC it was 110%; with 786-0 renal it was 98.1%; in the test with COLO 205 colon it was 116%.

Take `CC1(C)CC[C@]2(C(=O)N3CCNCC3)CC[C@]3(C)C(=CC[C@@H]4[C@@]5(C)CCC(=O)C(C)(C)[C@@H]5CC[C@]43C)[C@@H]2C1`: the growth in the test with NCI-H23 lung was 103%; in the test on NCI-H226 lung, 99.4%; with NCI-H322M lung, 108%; with HOP-62 NSCLC, 97.3%; in the test on NCI-H460 lung, 109%; in the test on HOP-92 NSCLC, 109%. Moreover, the growth is 94.5% in the test on NCI-H522 lung, 102% with A549/ATCC NSCLC, 102% in the test on 786-0 renal and 105% in the test with COLO 205 colon.

As for `COc1ccc(/C=C2\CCCC3=C2N=C2SC(C)=NN2C3c2ccc(OC)c(OC)c2)cc1OC` (stereo not given), the growth was 35.5% with NCI-H23 lung; 31% with NCI-H226 lung; 27.9% in the test with NCI-H322M lung; 23.1% in the test with HOP-62 NSCLC; 19.1% with NCI-H460 lung; 37.2% with HOP-92 NSCLC. Also, the growth is 35.8% in the test with NCI-H522 lung, 20.1% in the test on A549/ATCC NSCLC, 53% in the test on 786-0 renal and 22.2% with COLO 205 colon.

On to `COc1ccc(Sc2[nH]c(C=O)c3ccccc23)cc1`, for which the growth with NCI-H23 lung is 73.3%; with NCI-H226 lung it was 72.5%; in the test on NCI-H322M lung, 46.8%; with HOP-62 NSCLC, 71%; in the test on NCI-H460 lung, 6.72% (active); with HOP-92 NSCLC it was 53.8%. The growth with NCI-H522 lung was 75.2%; in the test on A549/ATCC NSCLC, 34.5%; in the test with 786-0 renal it was 70.1%; in the test on COLO 205 colon it was -0.0496% (active).

Regarding `O=C(Nc1cccc(Cl)c1)Nc1cc(C(F)(F)F)ccc1Cl`, the growth with NCI-H23 lung was -12.3% (active); in the test on NCI-H226 lung it was 20.8%; with NCI-H322M lung, 30.8%; in the test on HOP-62 NSCLC, 41.3%; with NCI-H460 lung it was -34.6% (active); in the test on HOP-92 NSCLC, -20.3% (active). The growth is -26.9% (active) in the test with NCI-H522 lung, 11.3% in the test with A549/ATCC NSCLC, 8.47% (active) in the test with 786-0 renal and -28.2% (active) in the test on COLO 205 colon.

Regarding `COc1cc(C)cc2oc3oc(=O)c(-c4csc(-c5cc6ccccc6oc5=O)n4)cc3c(=O)c12`, the growth was 101% in the test on NCI-H23 lung; 102% with NCI-H226 lung; 105% in the test with NCI-H322M lung; 103% in the test on HOP-62 NSCLC; 106% in the test on NCI-H460 lung; 105% in the test on HOP-92 NSCLC. Further, the growth in the test on NCI-H522 lung was 103%; in the test with A549/ATCC NSCLC, 114%; with 786-0 renal, 106%; in the test on COLO 205 colon it was 119%.

On to `CN1CCN(Cc2ccc(NC(=O)c3cccc(C#Cc4cnc(N)c5ncccc45)c3F)cc2C(F)(F)F)CC1`, for which the growth in the test on NCI-H23 lung is 61.4%; in the test on NCI-H226 lung, 19.3%; in the test with NCI-H322M lung it was 46.7%; in the test on HOP-62 NSCLC, 49.4%; in the test on NCI-H460 lung, -71.8% (active); in the test on HOP-92 NSCLC, 26.5%. Further, the growth in the test with NCI-H522 lung is -9.1% (active); with A549/ATCC NSCLC it was 38.2%; with 786-0 renal, -88.2% (active); with COLO 205 colon it was 42.5%.

Regarding `COc1ccc(-c2nn(-c3cccc(Cl)c3)cc2/C=C2\C(=N)N(c3ccccc3)N=C2N)cc1`, the growth is 51.2% in the test on NCI-H23 lung; 40.8% in the test with NCI-H226 lung; 44.9% with NCI-H322M lung; 65.8% in the test on HOP-62 NSCLC; 6.92% (active) in the test on NCI-H460 lung; 96.2% in the test with HOP-92 NSCLC. Further, the growth with NCI-H522 lung was 51.5%; with A549/ATCC NSCLC, 36.6%; with 786-0 renal, 29.1%; in the test with COLO 205 colon it was -22.8% (active).

Consider `[O-]/[N+](=C\c1ccccc1)CC1(O)CCCCC1`, for which the growth is 104% in the test on NCI-H23 lung; 99.5% in the test on NCI-H226 lung; 112% in the test with NCI-H322M lung; 109% with HOP-62 NSCLC; 103% in the test with NCI-H460 lung; 78% in the test on HOP-92 NSCLC. Moreover, the growth in the test on NCI-H522 lung was 93.7%; in the test on A549/ATCC NSCLC, 101%; with 786-0 renal, 109%; with COLO 205 colon it was 117%.

On to `C#CC[C@@H]1C[C@]2(C)[C@H]3CC[C@@H]4[C@H]5C(C(=C)C)CC[C@]5(C(=O)NCCCN5CCN(CCCN)CC5)CC[C@@]4(C)[C@]3(C)CC[C@H]2C(C)(C)[C@H]1OC(C)=O` (stereo not given in full), for which the growth was 3.21% (active) with NCI-H23 lung; 87.4% with NCI-H226 lung; -81.2% (active) with NCI-H322M lung; -59.7% (active) in the test on HOP-62 NSCLC; -77% (active) with NCI-H460 lung; -78.3% (active) with HOP-92 NSCLC. Moreover, the growth with NCI-H522 lung was 4.62% (active); in the test with A549/ATCC NSCLC it was -61.9% (active); with 786-0 renal, -97.5% (active); with COLO 205 colon, -68.3% (active).

For the compound `CCOc1cccc(/C=N/NC(=O)Cc2ccc(Nc3ccnc(C(F)(F)F)c3)cc2)c1O`, the growth with NCI-H23 lung is 39%; in the test with NCI-H226 lung, -1.59% (active); in the test with NCI-H322M lung, 36.8%; with HOP-62 NSCLC, 7.88% (active); in the test with NCI-H460 lung, 0.302% (active); with HOP-92 NSCLC, 46.7%. Besides, the growth in the test with NCI-H522 lung was 13.4%; with A549/ATCC NSCLC, 47.3%; in the test on 786-0 renal it was 29%; in the test on COLO 205 colon, 4.75% (active).
